# Measurements reported in PubChem BioAssay (NCI).
# Compounds without any hit were thinned out: in the full panel of roughly 83,000, 20% have a hit.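 Cells were grown in 96-well plates and exposed to the test compound at a single concentration for 48 hours; results are reported as percent growth, with values below 10 considered active.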 The source made the active and inactive calls.
# Test system: SNB-75 CNS
# Assay: NCI-60 one-dose screen, 48 h (100 = growth as untreated, 0 = no growth, -100 = all killed)
# Details: 10 µM unless noted
# Procedure: Growth inhibition of the SNB-75 human tumor cell line is measured as a screen for anti-cancer activity. Cells are grown in 96 well plates and exposed to the test compound for 48 hours. Compounds are tested at a single concentration, which is 10^-5 M for most compounds. The reported endpoint is percent growth (GI% or GIPRCNT), where numbers from 0 - 100% represent growth inhibition, and numbers from -100% - 0 represent cell death. For example, a value of 40 represents 60% growth inhibition. A value of 0 means no net growth occurred over the course of the experiment. A value of -40 indicates 40% of cells at the beginning of the experiment died by the end of the experiment. A value of -100 means all cells are dead at the end of the experiment.
# NCI-60 Human Tumor Cell Lines Screen was performed using the standard one-dose NCI protocol, which is described in more detail at https://dtp.cancer.gov/discovery_development/nci-60/default.htm.
# Compounds with GIPRCNT values below 10 were considered active. Activity score was based on GIPRCNT using the following formula: […]
# Score is 0 for GIPRCNT values of 100 or above, 50 for GIPRCNT values of 0, and 100 for GIPRCNT values of -100.
row,SMILES,growth
1,C=C1C(=O)O[C@H]2[C@H]1CC/C(COC(=O)/C=C\C(=O)NCc1ccc(Cn3c(=O)sn(-c4ccc(C#N)cc4)c3=O)cc1)=C\CC[C@@]1(C)O[C@@H]21,-82.2% (active)
2,CC(C)(O)c1cccc(F)c1,92.3% (inactive)
3,COc1cc2oc(-c3cccc(C(=O)Nc4ccc(C)cc4)c3)cc(=O)c2c(OC)c1OC,45.5% (inactive)
4,CSc1ncc(C)c(Nc2ccc(Cl)cc2)n1,90.4% (inactive)
5,COc1ccc(-c2nc3ncccn3c2/C=C/C(=O)c2cc(OC)c(OC)c(OC)c2)cc1,9.26% (active)
6,CC(C)N(CCOC(=O)Nc1ccccc1Cl)C(C)C,107% (inactive)
7,CCOC(=O)c1ccc(-c2ccc3cc(OC)ccc3c2)nc1C,110% (inactive)
8,Cl.Fc1c[c-]c(-c2ccccn2)c(F)c1.[Pt].c1ccc(P(c2ccccc2)C([PH+](c2ccccc2)c2ccccc2)[PH+](c2ccccc2)c2ccccc2)cc1,7.77% (active)
9,O=C1CSC(c2ccccc2O)N1c1nnc(Cn2cnnc2)o1 (stereo not given),66.8% (inactive)
10,COc1cc(NC(=O)c2cc(O)c(CC=C(C)C)c(O)c2)cc2c1O[C@]1(C)CC[C@@H](O)C(C)(C)[C@H]1C2,-7.48% (active)
11,O=S(=O)(Cc1ccccc1)c1nc2ccccc2s1,90% (inactive)
12,CCNCCNc1cc(-c2ccc(F)cc2)c(C#N)c2nc3ccccc3n12,48.4% (inactive)
13,O=[N+]([O-])c1ccc2[nH]cc(-c3c4ccsc4cc4[nH]c5ccc([N+](=O)[O-])cc5c34)c2c1,-24.3% (active)
14,Clc1ccc(-c2nnc(-c3ccco3)o2)cc1,89.1% (inactive)
15,CCN(CC)CCOc1ccc(/C(=C(\C)c2ccc(OC)c(F)c2)c2ccc(Cl)cc2)cc1,94.7% (inactive)
16,Nc1ccc2c(S(=O)(=O)O)ccc(S(=O)(=O)O)c2c1,92% (inactive)
17,Fc1ccc(Nc2nc3nonc3nc2Nc2ccc(F)cc2)cc1,-12.9% (active)
18,CC(=O)OCCc1ccccc1,74.4% (inactive)
19,CC(/C=N/NC(=O)c1cc(-c2ccco2)[nH]n1)=C\c1ccccc1,66.8% (inactive)
20,COc1ccc(Nc2ncc(Br)c(NCCCNC(=O)C3CCC3)n2)cc1,-4.95% (active)

row,SMILES,growth
1,N#Cc1c(N)nc2c(nnn2-c2cccc(Br)c2)c1N,97.6% (inactive)
2,CCN(CC)N=Nc1nn(C(=O)Nc2ccc(Cc3ccccc3)cc2)c2ccc(Cl)cc12,88.8% (inactive)
3,Cc1nc(-c2ccccc2)cc2c(O)c(C(=O)N/N=C/c3ccc(N(C)C)cc3)[nH]c(=O)c12,62.2% (inactive)
4,CCCCOc1ccc(NC(=O)n2nc(N=NN(C)C)c3ccc(Cl)cc32)cc1,89.1% (inactive)
5,Clc1ccc(-c2nnc(Cn3ccnc3)o2)cc1,91.8% (inactive)
6,CCN(CC)CCOC(=O)N1c2ccccc2Sc2ccccc21,84.2% (inactive)
7,NC(N)=N/N=C(/c1ccccc1)c1ccccc1F,7.44% (active)
8,CCOC(=O)c1c2c(c(C)n1C)-c1nn(Cc3ccc(OC)cc3)cc1CC2,103% (inactive)
9,CCOc1ccc(S(=O)(=O)c2ccc(C)cc2)c2c1no[n+]2[O-],54.7% (inactive)
10,CCNCCNc1cc(-c2cccc(C(F)(F)F)c2)c(C#N)c2nc3ccccc3n12,-89.3% (active)
11,COc1cc2oc3cc(C)oc(=O)c3c2cc1OC,103% (inactive)
12,N#Cc1cnn2c(-c3ccc(Cl)cc3)nc(NC3CC3)nc12,87.7% (inactive)
13,CC1=NN(c2cccc(Cl)c2)C(=O)/C1=C\c1cn(CC(O)CN2CCCCC2)c2ccccc12 (stereo not given),87.2% (inactive)
14,COc1cc2c(c(OC)c1OC)C(=O)/C(=C/c1cc(C)c(O)c(C)c1)S2,4.46% (active)
15,NC(=O)c1c(NC(=O)c2ccccn2)sc2c1CCC(=O)C2,-1.34% (active)
16,COc1cc2cc(Oc3ccc(NC(=O)Nc4cc(C(F)(F)F)cc(C(F)(F)F)c4)cc3)c(C)nc2cc1OCCN1CCCCC1,-97.7% (active)
17,OC(c1cccc(OCc2ccccc2)c1)c1nnc(-c2ccccc2)o1 (stereo not given),94.2% (inactive)
18,CCCCCCNCc1cc(C(C)(C)C)cc(CNCCCCCC)c1O,-62.1% (active)
19,CCOc1cccnc1/C=N/NC(N)=S,68.7% (inactive)
20,Cc1cc(C(c2ccccc2)c2ccccc2)ccc1NS(=O)(=O)c1ccccc1,95.4% (inactive)
